Assay results: the supplement of paper PMC12067093, “Discovery and optimisation of a covalent ligand for TRIM25 and its application to targeted protein ubiquitination” (Chemical Science, 2025)
Targets with the largest changes are over-represented here; the source holds about 21,000 in all.

compound: CC1Cc2ccccc2N1C(=O)C1CCCN(C1)C(=O)CCl (mixture of isomers) [TRIM25 ligand 11 (diastereomer mixture)]; assay: probe-labelled cysteine peptide fold change vs DMSO (competition) (log2 fold change); higher = less target engagement (more negative = stronger competition); conditions: 10 µM; THP-1; incubation time: 4 h
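Further: competitive chemoproteomic profiling in live THP-1 cells with an iodoacetamide desthiobiotin (IA-DTB) probe, comparing probe-labelled peptide intensities in compound-treated cells against DMSO-treated controls.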

Chain of UniProt Q96RL1 (Q96RL1 whole entry, looked up): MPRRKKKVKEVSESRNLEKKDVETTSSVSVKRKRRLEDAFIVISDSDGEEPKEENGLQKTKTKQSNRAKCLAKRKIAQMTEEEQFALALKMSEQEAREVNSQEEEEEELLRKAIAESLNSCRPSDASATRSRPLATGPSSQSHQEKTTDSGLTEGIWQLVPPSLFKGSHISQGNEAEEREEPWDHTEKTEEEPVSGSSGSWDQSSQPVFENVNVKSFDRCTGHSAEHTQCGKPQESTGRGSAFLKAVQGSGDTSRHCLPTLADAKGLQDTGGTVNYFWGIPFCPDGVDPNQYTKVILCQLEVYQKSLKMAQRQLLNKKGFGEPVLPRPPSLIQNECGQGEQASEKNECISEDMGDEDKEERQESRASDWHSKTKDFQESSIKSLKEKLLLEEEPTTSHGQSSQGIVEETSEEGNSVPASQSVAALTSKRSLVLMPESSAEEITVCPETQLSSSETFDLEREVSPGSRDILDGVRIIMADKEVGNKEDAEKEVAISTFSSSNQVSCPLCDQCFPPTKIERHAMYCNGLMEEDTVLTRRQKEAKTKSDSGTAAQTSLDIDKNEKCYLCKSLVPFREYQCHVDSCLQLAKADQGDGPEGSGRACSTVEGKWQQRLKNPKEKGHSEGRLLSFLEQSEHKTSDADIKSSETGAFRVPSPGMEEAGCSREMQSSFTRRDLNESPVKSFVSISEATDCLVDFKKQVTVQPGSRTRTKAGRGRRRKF
Chain of UniProt P29597 (P29597 whole entry, looked up): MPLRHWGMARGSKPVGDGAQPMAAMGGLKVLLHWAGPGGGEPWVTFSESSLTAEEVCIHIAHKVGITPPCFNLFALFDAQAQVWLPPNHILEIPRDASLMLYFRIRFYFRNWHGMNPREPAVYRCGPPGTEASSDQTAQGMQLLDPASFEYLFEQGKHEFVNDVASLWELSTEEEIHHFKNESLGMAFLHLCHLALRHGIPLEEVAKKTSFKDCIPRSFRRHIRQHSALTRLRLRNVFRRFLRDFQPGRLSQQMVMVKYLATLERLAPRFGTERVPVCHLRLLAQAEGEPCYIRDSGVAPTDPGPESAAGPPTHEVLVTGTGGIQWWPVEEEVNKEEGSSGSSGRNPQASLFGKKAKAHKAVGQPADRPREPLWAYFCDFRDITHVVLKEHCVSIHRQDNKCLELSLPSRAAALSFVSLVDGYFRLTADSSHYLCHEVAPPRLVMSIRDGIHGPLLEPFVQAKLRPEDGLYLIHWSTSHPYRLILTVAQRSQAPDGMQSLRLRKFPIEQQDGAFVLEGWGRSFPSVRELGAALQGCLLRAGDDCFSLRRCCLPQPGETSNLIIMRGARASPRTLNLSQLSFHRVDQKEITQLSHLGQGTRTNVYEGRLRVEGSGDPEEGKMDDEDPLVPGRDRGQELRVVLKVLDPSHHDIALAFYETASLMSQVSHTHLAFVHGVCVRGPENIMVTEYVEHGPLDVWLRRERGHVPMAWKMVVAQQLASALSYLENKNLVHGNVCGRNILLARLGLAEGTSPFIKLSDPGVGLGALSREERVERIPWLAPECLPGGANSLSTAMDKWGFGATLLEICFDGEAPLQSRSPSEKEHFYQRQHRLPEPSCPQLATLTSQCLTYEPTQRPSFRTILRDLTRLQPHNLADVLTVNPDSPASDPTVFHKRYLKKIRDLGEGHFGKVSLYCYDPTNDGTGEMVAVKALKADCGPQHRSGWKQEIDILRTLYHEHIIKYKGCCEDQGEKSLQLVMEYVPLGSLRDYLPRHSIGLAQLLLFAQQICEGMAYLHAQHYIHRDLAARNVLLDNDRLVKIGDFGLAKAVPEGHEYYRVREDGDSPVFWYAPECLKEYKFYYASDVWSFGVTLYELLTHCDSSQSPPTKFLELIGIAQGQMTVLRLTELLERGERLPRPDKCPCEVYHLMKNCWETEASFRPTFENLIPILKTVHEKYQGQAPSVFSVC
Chain of UniProt Q96N46 (Q96N46 whole entry, looked up): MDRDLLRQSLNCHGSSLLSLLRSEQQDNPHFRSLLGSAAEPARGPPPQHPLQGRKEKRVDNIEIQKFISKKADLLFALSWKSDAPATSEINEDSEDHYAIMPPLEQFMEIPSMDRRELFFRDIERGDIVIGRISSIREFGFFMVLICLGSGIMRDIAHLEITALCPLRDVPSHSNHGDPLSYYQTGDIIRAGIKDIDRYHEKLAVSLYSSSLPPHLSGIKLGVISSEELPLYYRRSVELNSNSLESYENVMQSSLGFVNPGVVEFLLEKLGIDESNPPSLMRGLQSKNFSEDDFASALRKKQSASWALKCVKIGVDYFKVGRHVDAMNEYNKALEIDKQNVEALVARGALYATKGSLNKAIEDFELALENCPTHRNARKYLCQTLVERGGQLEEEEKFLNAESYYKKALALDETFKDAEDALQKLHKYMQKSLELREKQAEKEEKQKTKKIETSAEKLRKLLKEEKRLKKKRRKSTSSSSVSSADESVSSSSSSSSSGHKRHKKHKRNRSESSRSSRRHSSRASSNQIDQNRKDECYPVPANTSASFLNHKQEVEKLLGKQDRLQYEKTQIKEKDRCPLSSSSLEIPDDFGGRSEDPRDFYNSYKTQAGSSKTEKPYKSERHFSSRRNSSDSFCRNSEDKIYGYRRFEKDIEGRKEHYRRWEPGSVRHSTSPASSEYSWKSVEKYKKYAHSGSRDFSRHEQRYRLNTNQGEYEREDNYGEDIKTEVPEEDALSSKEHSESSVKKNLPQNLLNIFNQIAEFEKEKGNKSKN
Chain of UniProt Q9H832 (Q9H832 whole entry, looked up): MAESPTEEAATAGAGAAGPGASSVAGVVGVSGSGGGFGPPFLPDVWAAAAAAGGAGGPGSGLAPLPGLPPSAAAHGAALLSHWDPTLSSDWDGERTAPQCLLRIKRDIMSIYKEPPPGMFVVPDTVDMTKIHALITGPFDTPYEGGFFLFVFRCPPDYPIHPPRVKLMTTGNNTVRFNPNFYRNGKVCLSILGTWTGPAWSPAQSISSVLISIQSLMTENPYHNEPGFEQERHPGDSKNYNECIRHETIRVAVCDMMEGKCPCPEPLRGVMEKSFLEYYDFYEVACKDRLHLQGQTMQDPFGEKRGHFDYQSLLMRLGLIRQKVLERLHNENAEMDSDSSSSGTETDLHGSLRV
Chain of UniProt Q9Y2K6 (Q9Y2K6 whole entry, looked up): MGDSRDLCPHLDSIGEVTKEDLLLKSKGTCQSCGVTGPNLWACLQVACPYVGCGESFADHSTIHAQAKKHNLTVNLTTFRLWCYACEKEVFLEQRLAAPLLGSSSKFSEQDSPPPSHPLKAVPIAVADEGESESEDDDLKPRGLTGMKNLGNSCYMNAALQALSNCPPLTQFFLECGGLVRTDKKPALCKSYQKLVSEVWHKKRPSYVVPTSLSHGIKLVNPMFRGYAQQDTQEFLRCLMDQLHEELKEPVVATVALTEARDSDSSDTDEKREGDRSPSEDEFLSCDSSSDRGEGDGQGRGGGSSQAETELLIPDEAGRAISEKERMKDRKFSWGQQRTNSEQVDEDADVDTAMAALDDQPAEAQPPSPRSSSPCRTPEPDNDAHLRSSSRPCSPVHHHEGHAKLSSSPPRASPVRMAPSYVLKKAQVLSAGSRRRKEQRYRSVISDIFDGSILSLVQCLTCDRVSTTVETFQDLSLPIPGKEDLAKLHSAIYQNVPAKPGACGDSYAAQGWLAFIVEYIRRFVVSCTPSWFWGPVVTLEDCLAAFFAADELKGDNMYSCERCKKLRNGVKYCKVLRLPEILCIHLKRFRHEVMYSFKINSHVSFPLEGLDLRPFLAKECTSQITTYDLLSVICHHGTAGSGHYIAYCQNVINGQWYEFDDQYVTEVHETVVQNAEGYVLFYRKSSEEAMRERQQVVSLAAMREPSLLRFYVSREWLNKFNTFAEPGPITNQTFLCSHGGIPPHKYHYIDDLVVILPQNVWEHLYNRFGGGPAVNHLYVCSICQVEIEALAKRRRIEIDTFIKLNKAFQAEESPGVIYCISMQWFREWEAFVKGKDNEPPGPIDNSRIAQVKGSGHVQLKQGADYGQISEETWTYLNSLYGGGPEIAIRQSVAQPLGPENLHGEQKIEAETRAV
Chain of UniProt Q9H6Y2 (Q9H6Y2 whole entry, looked up): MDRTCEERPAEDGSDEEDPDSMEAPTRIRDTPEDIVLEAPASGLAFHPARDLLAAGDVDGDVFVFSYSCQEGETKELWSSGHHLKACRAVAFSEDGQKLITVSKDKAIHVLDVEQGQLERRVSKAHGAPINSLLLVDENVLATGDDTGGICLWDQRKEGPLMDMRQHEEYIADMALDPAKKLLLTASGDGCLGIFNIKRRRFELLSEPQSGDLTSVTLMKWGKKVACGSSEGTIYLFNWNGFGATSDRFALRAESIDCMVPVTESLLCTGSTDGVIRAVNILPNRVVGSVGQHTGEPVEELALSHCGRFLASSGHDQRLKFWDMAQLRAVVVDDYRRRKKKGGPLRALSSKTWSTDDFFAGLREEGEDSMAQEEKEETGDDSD
Chain of UniProt P19544 (P19544 whole entry): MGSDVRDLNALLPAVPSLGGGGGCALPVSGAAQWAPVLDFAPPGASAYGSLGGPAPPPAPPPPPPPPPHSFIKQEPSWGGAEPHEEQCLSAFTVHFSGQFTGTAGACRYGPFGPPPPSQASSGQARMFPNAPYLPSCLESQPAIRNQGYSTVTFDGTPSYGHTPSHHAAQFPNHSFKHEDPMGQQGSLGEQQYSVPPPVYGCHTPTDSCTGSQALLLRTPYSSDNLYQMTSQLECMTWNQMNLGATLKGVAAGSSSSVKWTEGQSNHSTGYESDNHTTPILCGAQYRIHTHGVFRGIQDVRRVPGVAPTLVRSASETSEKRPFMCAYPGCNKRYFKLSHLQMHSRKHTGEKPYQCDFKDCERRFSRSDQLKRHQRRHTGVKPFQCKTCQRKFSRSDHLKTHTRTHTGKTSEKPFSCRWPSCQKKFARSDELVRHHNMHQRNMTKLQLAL

Row | Target | probe-labelled cysteine peptide fold change
1 | VEZF1_Q14119_327_TCMSEETSNQK (UniProt Q14119) | -0.186
2 | TYK2_P29597_1140_CPCEVYHLMK (UniProt P29597) | -0.0795
3 | VCP_P55072_174_VVETDPSPYCIVAPDTVIHCEGEPIKR (UniProt P55072) | 0.0996
4 | WT1_P19544_385_HTGVKPFQCK (UniProt P19544) | -0.144
5 | UIMC1_Q96RL1_121_AIAESLNSCRPSDASATR (UniProt Q96RL1) | 0.14
6 | UBE2Z_Q9H832_243_NYNECIR (UniProt Q9H832) | -0.049
7 | UBR2_Q8IWV8_1332_VHPNEEDPRVPIMCWGSCAYTIQSIER (UniProt Q8IWV8) | -0.326
8 | VPS18_Q9P253_947_ADLDELVAAECVYCGELMIR (UniProt Q9P253) | 0.712
9 | WDR55_Q9H6Y2_5_TCEERPAEDGSDEEDPDSMEAPTR (UniProt Q9H6Y2) | -0.76
10 | WDR47_O94967_672_GSIYCVAWSPCGQLLATGSNDK (UniProt O94967) | -0.126
11 | TTC14_Q96N46_165_DIAHLEITALCPLR (UniProt Q96N46) | 0.0661
12 | USP20_Q9Y2K6_8_DLCPHLDSIGEVTKEDLLLK (UniProt Q9Y2K6) | -0.12
13 | TTF2_Q9UNY4_1118_FVCEGTVEEK (UniProt Q9UNY4) | -0.132
14 | UNK_Q9C0B0_100_YDEATGLCPEGDECPFLHR (UniProt Q9C0B0) | 0.613
15 | TRPM7_Q96QT4_1426_DQETVCSK (UniProt Q96QT4) | -0.118
16 | VCPIP1_Q96JH7_940_HCTFPHLPGK (UniProt Q96JH7) | 0.0492
